This is one part of a sample in which hits are shown more often than they occur.
AMA1 RON2 block = inhibitors of Plasmodium falciparum AMA1-RON2 interaction. AlphaScreen AMA1-biotinylated RON2 peptide binding. Potency, µM (top dose mostly 58.2 µM), inactives show at the top dose activity change, negative = inhibition, actives largely listed as inhibitors. 0.2% of 360,000 active;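 also: potency is read from the fitted curve at half-maximal effect; 0% = vehicle wells and -100% = peptide control; nearly all actives have a fitted effect of over 45% in size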
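AMA1 (3D7) with his tag at 25 nM final met compounds first, then biotinylated RON2 peptide at 25 nM; detection used donor plus acceptor beads, 10 µg/mL apiece, read by AlphaScreen after 30 min at room temperature.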
AmpC inh detg = blocks E. coli AmpC beta-lactamase in detergent assay | P00811 | AmpC hydrolysis of nitrocefin, absorbance 480 nm, 0.01% Triton | Potency, µM (top dose mostly 114 µM), inactives show at the highest dose activity change, negative = inhibition, actives largely listed as inhibitors | 0.041% of 370,000 active;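 also: potency is read from the fitted curve at half-maximal effect; 0% = no-compound wells and -100% = no-enzyme wells; nearly all actives have a fitted effect of over 25% in size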
Target sequence (P00811 whole entry, looked up): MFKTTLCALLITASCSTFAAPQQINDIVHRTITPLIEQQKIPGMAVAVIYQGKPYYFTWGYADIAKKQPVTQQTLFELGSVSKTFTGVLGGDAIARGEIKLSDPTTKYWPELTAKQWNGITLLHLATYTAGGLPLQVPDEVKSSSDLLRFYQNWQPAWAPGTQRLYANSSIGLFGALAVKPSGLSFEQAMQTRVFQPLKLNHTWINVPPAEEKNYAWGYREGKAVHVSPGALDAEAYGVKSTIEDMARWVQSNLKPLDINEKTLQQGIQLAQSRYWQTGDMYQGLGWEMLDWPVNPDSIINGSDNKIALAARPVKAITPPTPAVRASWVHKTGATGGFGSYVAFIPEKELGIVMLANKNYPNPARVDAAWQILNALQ
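20 mM phosphate pH 7.0 + 0.01% (detergent screen) or 0.0001% Triton X-100; 5.3 nM AmpC reagent; cpd preinc 15 min RT; nitrocefin (800 uM stock) to start; A480 q20 s × 4 min; Activity was normalised to no-enzyme and no-compound control wells.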
SARS PLpro yeast = inhibitors of SARS-CoV papain-like protease in yeast; S. cerevisiae expressing SARS-CoV PLpro, growth rescue; AID 485353; 0.19% of 330,000 active; Potency, µM (highest dose often 32.9 µM), for the others: top-dose activity, positive = growth rescue, usual class: activators; calls by dose curve; also: potency is read from the fitted curve at half-maximal effect; 0% is about no effect; nearly all actives have a fitted effect of over 55% in size
Cycloheximide cs = counter-screen for Shiga toxin inhibitors: cycloheximide protein synthesis inhibition | 12% of 300,000 active | max response, % | AID 2314 | cell reporter, cycloheximide protein synthesis inhibition counterscreen; in the data active = max response mostly above about 13%, no sharp cut-off; inactive = mostly below about 14%; also: read at 38.3 µM for the half of the compounds with a filed dose; 0% is about no effect
AmpC inh no detg = AmpC beta-lactamase inhibition without detergent; P00811; AmpC nitrocefin hydrolysis, absorbance 480 nm, 0.0001% Triton; Potency, µM (highest dose often 57.1 µM), inactives show at the top dose activity change, negative = inhibition, most hits filed as inhibitors; 0.52% of 330,000 active;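 also: potency is read from the fitted curve at half-maximal effect; plate controls were no compound for no effect and no enzyme for full effect; nearly all actives have a fitted effect of over 20% in size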
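AmpC (5.3 nM in the dispensed reagent) in 20 mM phosphate pH 7.0 with 0.01% (detergent screen) or 0.0001% Triton X-100 was preincubated with compounds for 15 min at room temperature. Nitrocefin was then added from an 800 uM solution, and hydrolysis was followed at 480 nm.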
Shiga toxin inh = inhibitors of Shiga toxin in Vero cells; 9.2% of 290,000 active; Vero cells, Shiga toxin protein synthesis inhibition reporter; inhibition, % at 38.7 µM; in the data active = inhibition mostly above about 28%, no sharp cut-off; inactive = mostly below about 43%; also: 0% is about no effect
* = called active by the depositor; ? = inconclusive; . = not tested or not shown; + = active, no number; [ ] = dose if it differs, or a comment. Unless noted, calls follow the shape of the dose curve; as a rule, active = well fitted curve in the direction sought with a large enough effect; inconclusive = small, poorly fitted or top-dose-only effect, or another doubt; inactive = no such curve, though single readings can be large; an effect the other way counts as inactive or inconclusive.

SMILES	AMA1 RON2 block	AmpC inh detg	SARS PLpro yeast	Cycloheximide cs	AmpC inh no detg	Shiga toxin inh
O=S(=O)(Nc1ccc(N2CCOCC2)cc1)c1ccc(F)cc1	0%	-1%	0%	1	-18%	24
Clc1ccc(CSc2nnc3ccccn23)c(Cl)c1	8%	?	-22%	60*	-4%	40*
Cc1noc(C)c1C(=O)OCC(=O)NC1CC1	6%	?	?	-3	-6%	-15
CS(=O)(=O)N1CCN(c2nc(-c3ccccc3)cs2)CC1	-8%	?	6%	27*	-12%	64
CCN=C(NCC)SC1CC(=O)N(c2ccc(OC)cc2)C1=O (stereo not given)	2%	-9%	8%	-1	-2%	3
COc1cccc(N2CCN(c3cnc4ccccc4n3)CC2)c1	-21%	-10%	-3%	36*	25%	94*
CSc1ccc(-c2nnn(Cc3ccccn3)n2)cc1	3%	?	2%	19*	11%	79*
COc1cc2c(cc1OC)-c1cc(Nc3ccccc3Br)nc(=O)n1CC2	-1%	-10%	0%	17*	-33%	-1
CCCCOc1ccc(/C=C2/Sc3ccccc3C2=O)cc1	-10%	-5%	3%	8	-12%	24
Cc1ccc(NC(=O)c2cnc3ccccc3n2)cc1C	1%	-1%	0%	51*	-13%	67*
Cc1ccc(Cc2cnc(NC(=O)C3CCCO3)s2)cc1 (stereo not given)	-9%	0%	3%	34*	-4%	138*
CCC(=O)Nc1cc(-c2cc3ccccc3oc2=O)ccc1OC	1%	-14%	-1%	7	1%	24
O=c1[nH]nc(SCCS(=O)(=O)c2ccc(F)cc2)n1-c1ccccc1	-22%	5%	0%	12*	-9%	-11
CN1CC(C(=O)c2ccc(Cl)cc2)C(c2ccc(Cl)cc2Cl)C1 (stereo not given)	32µM*	11%	-1%	-3	80%	-1
CCOC(=O)/C=C/C(=O)OCC(=O)Nc1cccc(Cl)c1Cl	0%	-10%	-2%	9	-13%	2
Cc1ccc(C(=O)Nc2ccc(C(=O)OCc3cc(=O)n4ccsc4n3)cc2)cc1	.	7%	-1%	.	-10%	.
Cn1ccc(C(=O)N/N=C/c2ccccc2[N+](=O)[O-])n1	15%	7%	0%	40*	-8%	100*
O=Cc1c(N2CCN(c3ccccc3)CC2)nc2ccccn2c1=O	-9%	1%	-1%	31*	0%	54*
NC(=O)CN(c1ccccc1)C1SC(=O)N(Cc2ccccc2)C1=O (stereo not given)	8%	-13%	0%	-2	-25%	-2
Cc1cc(C)cc(-n2ncc3c2CCCC3NC(=O)c2cc(C)n(C)n2)c1 (stereo not given)	-2%	5%	-12%	22*	145%	36*
COc1cc(OC)cc(C(=O)N=c2sc3ccccc3n2C)c1	4%	-4%	-2%	29*	-3%	33*
CCCN1CCN(c2ncnc3c2nnn3Cc2ccccc2)CC1	1%	6%	-5%	-2	72%	-17
O=C(NCCNC(=O)c1ccccc1)c1ccccc1	76%	-6%	2%	-2	-5%	-5
COC(=O)c1ccc(-c2noc(CN(C)CC3CCCCO3)n2)cc1 (stereo not given)	2%	1%	-2%	43*	69%	54
O=C(COC(=O)/C=C/c1cccc(Br)c1)NCc1cccs1	1%	.	2%	.	-47%	.
SMILES	AMA1 RON2 block	AmpC inh detg	SARS PLpro yeast	Cycloheximide cs	AmpC inh no detg	Shiga toxin inh
Cc1ccc(S(=O)(=O)Cn2nnnc2C(C(C)C)N2CCSCC2)cc1 (stereo not given)	1%	-12%	-8%	3	-20%	-10
O=C(NCCc1ccccc1)c1ccc(Br)o1	2%	-12%	-8%	46*	-5%	83*
CC(=O)Nc1ccc2c(c1)N(C(C)=O)c1ccccc1CC2	-10%	0%	0%	-1	44%	-11
Nc1cc(-c2ccc(Cl)cc2)nn1-c1ccccc1	-2%	2%	-2%	43*	-27%	72*
CCCCc1nc2cc(C(=O)NCc3nccn3CC)ccc2o1	94%	-4%	3%	50*	8%	37*
O=C(Nc1cccc(NC(=O)c2ccco2)c1)c1ccc2c(c1)OCO2	2%	-6%	2%	10	11µM*	22
CCN(CC)S(=O)(=O)c1ccc(Cl)c(C(=O)Oc2cccc(-c3cnc4ccccc4n3)c2)c1	-15%	7%	.	31*	.	81*
CCOC(=O)c1csc(Nc2nc3ccc(F)cc3s2)n1	88%	?	-14%	20*	-43%	23*
Cc1ccc(NCc2ccccc2F)cc1	12%	?	0%	9	-29%	29*
OCCCc1ccc(O)c(O)c1	-1%	-7%	1%	0	7%	-9
CC(C)NC(=O)Nc1cccc(Cl)c1	13%	-11%	-1%	11	-10%	24
CCC(=O)NCCc1nc2cc(NC(=O)Nc3ccccc3)ccc2n1C	-5%	-1%	1%	23	-12%	43*
Cc1c(S(=O)(=O)Nc2ccc(Br)cc2)c(=O)n(C)c(=O)n1C	0%	-15%	1%	2	-2%	-4
COc1ccc(-c2nnc(NC(=O)c3cccs3)s2)c(OC)c1	8%	-10%	0%	10	-18%	1
CC(C)(C)c1ccc(/C=N/Nc2cccc(C(=O)O)c2)cc1	3%	3%	2%	104*	-34%	+
O=C(COc1ccccc1)Nc1ccc(-c2nnc(-c3ccco3)o2)cc1	2%	-1%	-5%	-4	-10%	2
COC(=O)c1ccc(OC)c(CSc2nnc(-c3ccc(C)cc3)o2)c1	7%	.	.	.	.	.
Cc1cccc(C)c1NC(=O)CCCSc1nnc(-c2ccc(Cl)cc2)n1-c1ccccc1	0%	?	-12%	1	9%	-12
CC(C)NC(=O)c1ccccc1NC(=O)/C=C/c1ccc([N+](=O)[O-])cc1	13%	-4%	-7%	-3	-6%	-13
O=S(=O)(Nc1ccc2c(c1)nc1n2CCN(Cc2ccccc2)C1)c1ccccc1	11%	-3%	0%	117*	-14%	111*
CCc1ccc(OCCCC(=O)Nc2nccs2)cc1	-1%	2%	0%	29*	-13%	53*
Cc1cccc(-c2nnc(SCC(=O)NC3CCCCC3)o2)c1	.	2%	.	.	.	.
O=C(Nc1ccccc1)N1CCCN(c2ccc(C(F)(F)F)cc2[N+](=O)[O-])CC1	2%	1%	0%	-4	0%	-2
O=C(COc1cccc(Cl)c1)Nc1ccccc1N1CCCCC1	3%	?	0%	.	-27%	.
Cc1ccn2cc(-c3cccc(NC(=O)c4ccccc4)c3)nc2c1	3%	2%	3%	60*	-40%	44*
COc1ccc(C(=O)N2CCC(C(=O)N3CCN(Cc4ccccc4)CC3)CC2)cc1	0%	-10%	6%	-1	59%	-5
COc1ccc(NC(=O)C2Cc3cccc(OC)c3O/C2=N\O)cc1 (stereo not given)	-3%	-2%	0%	-2	2%	2
CCOc1ccc(/C=C2\CCC(C3CCCC3)C2=O)cc1 (stereo not given)	-1%	1%	1%	22*	-5%	21
